# From PubChem BioAssay (EPA / NIEHS)
# Results filed as inconclusive are left out. The source made the active and inactive calls. Rule for the calls: active = hit-call score of the fitted dose curve at least 0.9, where 1 is the maximum; inconclusive = response in the unintended direction; inactive = score below 0.9.
# Biological target: rat Neonicotinoid receptor (NNR), Chrna7 (gene 25302) (UniProt Q05941)
# Assay: NVS_LGIC_rNNR_BungSens: NovaScreen (NVS) Ligand-Gated Ion Channel Assay for rat Neonicotinoid receptor (NNR) (AID 2283315)
# Outline: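 Rat cortical membrane preparation incubated 2.5 h with tritiated or iodinated radioligand and test chemical. Bound radioactivity was filtered and counted by scintillation, and displacement was analysed against DMSO.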
# rat Neonicotinoid receptor (NNR), Chrna7 (gene 25302), sequence (Q05941 whole entry, looked up): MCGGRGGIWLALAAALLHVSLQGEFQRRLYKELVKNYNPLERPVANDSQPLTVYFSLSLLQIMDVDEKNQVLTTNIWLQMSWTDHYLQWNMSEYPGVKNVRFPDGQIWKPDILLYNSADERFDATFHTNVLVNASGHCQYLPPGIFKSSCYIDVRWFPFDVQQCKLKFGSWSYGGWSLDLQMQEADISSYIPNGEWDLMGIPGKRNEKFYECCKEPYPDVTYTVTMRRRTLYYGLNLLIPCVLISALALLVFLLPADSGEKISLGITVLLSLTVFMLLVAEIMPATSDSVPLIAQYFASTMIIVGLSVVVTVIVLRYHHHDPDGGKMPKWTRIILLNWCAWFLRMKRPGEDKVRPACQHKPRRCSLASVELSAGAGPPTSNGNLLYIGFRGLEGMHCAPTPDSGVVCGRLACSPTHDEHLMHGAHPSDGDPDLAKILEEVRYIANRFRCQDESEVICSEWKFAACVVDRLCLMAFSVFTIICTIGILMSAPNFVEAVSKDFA
row,Structure (SMILES),outcome
1,Cc1cc(C)c(C(=O)P(=O)(c2ccccc2)c2ccccc2)c(C)c1,inactive
2,Nc1cc2c3c(c1)C(c1ccccc1)=N[C@@H](NC(=O)c1cccnc1)C(=O)N3CC2,inactive
3,CSC(C)(C)C=NO,inactive

# Biological target: Sodium channel protein type 1 subunit alpha (Rattus norvegicus) (UniProt P04774)
# Assay: NVS_IC_rNaCh_site2: NovaScreen (NVS) Ion Channel Assay for rat Sodium Channel, Site 2 (NaCh) (AID 2283322);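 note: hit means loss of radioligand binding signal relative to DMSO so AC50 marks displacement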
# Outline: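 Initial duplicate single-point testing at 25 uM, followed by concentration-response runs for actives. Binding of radioligand to rat forebrain membranes quantified after 1 h via filter-based radiodetection.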
Structure (SMILES),AC50,outcome
N#Cc1ccc(O)cc1,41.3 µM (active),
CCOP(=S)(OCC)SCS(=O)(=O)CC,,inactive
Cc1cc(C)c(C(=O)P(=O)(c2ccccc2)c2ccccc2)c(C)c1,,inactive
Oc1ccc(I)cc1,7.01 µM (active),
CCC(C)(C)c1ccc(O)cc1,41.5 µM (active),
CCCCOCCOP(=O)(OCCOCCCC)OCCOCCCC,,inactive
CC(C)(C)c1ccccc1OP(=O)(Oc1ccccc1)Oc1ccccc1,,inactive
CSC(C)(C)C=NO,,inactive
